Data published in PubChem BioAssay (NCATS).
Inconclusive results are not listed. Entries that show only a call come without a potency. Calls of active or inactive are those of the source. Calls follow the shape of the dose curve; as a rule, active = well fitted curve in the direction sought with a large enough effect; inconclusive = small, poorly fitted or top-dose-only effect, or another doubt; inactive = no such curve, though single readings can be large; an effect the other way counts as inactive or inconclusive.

Tests used:
[1] = Cell Viability - LYMP2-017 (AID 972); also: nearly all actives have a fitted effect of over 55% in size; also: potency is read from the fitted curve at half-maximal effect
In short: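 CellTiter-Glo luminescence (cellular ATP, 30 min RT) measured cytotoxicity after 24 hr compound treatment at 37 C. Cells were a human lymphoblastoid line, LYMP2-017, plated at 2500/well and incubated 5 hr first; concentration-response fitted with Hill equation for AC50.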

[2] = Cell Viability - LYMP2-019 (AID 973); also: nearly all actives have a fitted effect of over 55% in size; also: potency is read from the fitted curve at half-maximal effect
In short: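 AC50 values come from Hill-equation fits of luminescent intracellular ATP (CellTiter-Glo, 30 min, room temperature) following 24 h compound exposure at 37 C. Cells: LYMP2-019 lymphoblastoid line, 2500 per well, in complete culture medium.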

[3] = Cell Viability - LYMP2-021 (AID 974); also: nearly all actives have a fitted effect of over 55% in size; also: potency is read from the fitted curve at half-maximal effect
In short: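 AC50 values come from Hill-equation fits to CellTiter-Glo luminescence (ATP content), read after 24 hour compound exposure at 37 C of 2500 LYMP2-021 lymphoblastoid cells/well; tetraoctylammonium bromide as positive control.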

[4] = Cell Viability - LYMP2-023 (AID 975); also: nearly all actives have a fitted effect of over 55% in size; also: potency is read from the fitted curve at half-maximal effect
In short: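 Intracellular ATP, read by CellTiter-Glo luminescence, reports viability after 24 hr compound exposure at 37 C. 2500 lymphoblastoid cells/well (LYMP2-023) seeded 5 hr beforehand; Hill fits give AC50; positive control tetraoctylammonium bromide.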

[5] = Cell Viability - LYMP2-025 (AID 976); also: potency is read from the fitted curve at half-maximal effect
In short: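 Cytotoxicity read as loss of intracellular ATP (luciferase luminescence) after 24 h compound treatment at 37 C. Uses LYMP2-025 lymphoblastoid cells in 1536-well format; Hill-equation modelling gives AC50; tetraoctylammonium bromide as positive control.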

[6] = Cell Viability - LYMP2-002 (AID 977); also: potency is read from the fitted curve at half-maximal effect
In short: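 Human lymphoblastoid cells (2500/well) in complete medium were preincubated 5 hr at 37 C, then exposed to compounds for 24 hr at 37 C. Intracellular ATP was read by CellTiter-Glo luminescence; AC50 came from Hill-equation concentration-response fits.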

[7] = Cell Viability - LYMP2-006 (AID 978); also: nearly all actives have a fitted effect of over 60% in size; also: potency is read from the fitted curve at half-maximal effect
In short: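 Cells are seeded at 2500 per well and rested 5 hr at 37 C. Compounds are added across a concentration series for 24 hr at 37 C, after which ATP is quantified by luciferase luminescence.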

[8] = Cell Viability - LYMP2-007 (AID 979);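 also: cells exposed to compound for 24 h before reading; nearly all actives have a fitted effect of over 60% in size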; also: potency is read from the fitted curve at half-maximal effect
In short: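 AC50 values come from Hill-equation fits of luminescent intracellular ATP (CellTiter-Glo, 30 min, room temperature) following 24 h compound exposure at 37 C. Cells: LYMP2-007 lymphoblastoid line, 2500 per well, in complete culture medium.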

[9] = Cell Viability - LYMP2-008 (AID 980); also: nearly all actives have a fitted effect of over 60% in size; also: potency is read from the fitted curve at half-maximal effect
In short: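 Cytotoxicity determined from ATP-dependent luciferase luminescence (CellTiter-Glo) following 24 h compound exposure of human lymphoblastoid LYMP2-008 cells at 37 C. Concentration-response data fitted to the Hill equation to give AC50.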

[10] = Cell Viability - LYMP2-010 (AID 981); also: nearly all actives have a fitted effect of over 55% in size; also: potency is read from the fitted curve at half-maximal effect
In short: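 CellTiter-Glo ATP luminescence measured cytotoxicity after 24 h compound exposure at 37 C. LYMP2-010 cells were seeded at 2500/well, with tetraoctylammonium bromide as control; concentration-response curves gave AC50 values by the Hill equation.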

[11] = Cell Viability - LYMP2-012 (AID 982); also: potency is read from the fitted curve at half-maximal effect
[12] = Cell Viability - LYMP2-016 (AID 984); also: nearly all actives have a fitted effect of over 55% in size; also: potency is read from the fitted curve at half-maximal effect
In short: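 Cells were seeded at 2500 per well and rested 5 hr before a 24 hr compound exposure at 37 C. Viability was then gauged as cellular ATP by luciferase luminescence, with AC50 values fitted to the Hill equation.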

[13] = Cell Viability - LYMP2-018 (AID 985); also: nearly all actives have a fitted effect of over 50% in size; also: potency is read from the fitted curve at half-maximal effect
In short: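 Viability read as CellTiter-Glo luminescence (cellular ATP) after 24 hr compound exposure at 37 C of 2500 LYMP2-018 lymphoblastoid cells/well, pre-plated 5 hr. Hill-equation modelling gave AC50.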

[14] = Cell Viability - LYMP2-022 (AID 987); also: nearly all actives have a fitted effect of over 55% in size; also: potency is read from the fitted curve at half-maximal effect
In short: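 Cytotoxicity read as decreased cellular ATP (CellTiter-Glo luminescence, 30 min room temperature) after 24 hours compound exposure of 2500 lymphoblastoid LYMP2-022 cells/well at 37 C. Concentration-response data fitted with standard Hill equation for AC50.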

[15] = Cell Viability - LYMP2-024 (AID 988); also: nearly all actives have a fitted effect of over 60% in size; also: potency is read from the fitted curve at half-maximal effect
In short: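 Cytotoxicity was taken as a decrease in ATP (CellTiter-Glo luminescence) after 24 hr compound exposure at 37 C of LYMP2-024 lymphoblastoid cells, 2500 cells/well. Concentration-response data were fitted to the Hill equation to give AC50.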

[16] = Cell Viability - LYMP2-026 (AID 989); also: nearly all actives have a fitted effect of over 50% in size; also: potency is read from the fitted curve at half-maximal effect
In short: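 Cytotoxicity read as ATP-dependent luminescence (CellTiter-Glo, 30 min room temperature) after 24 h compound treatment at 37 C. LYMP2-026 lymphoblastoid line seeded at 2500 cells/well; AC50 derived by standard Hill equation.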

[17] = Cell Viability - LYMP1-002 - Assay at 24 hr (AID 993); also: potency is read from the fitted curve at half-maximal effect
In short: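 qHTS cytotoxicity at 24 h: CellTiter-Glo ATP luminescence in lymphoblastoid line LYMP1-002 incubated with compound at 37 °C. Concentration-response modeled with the Hill equation for AC50; tetraoctylammonium bromide served as positive control.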

[18] = Cell Viability - LYMP1-002 - Assay at 40 hr (AID 994); also: nearly all actives have a fitted effect of over 60% in size; also: potency is read from the fitted curve at half-maximal effect
In short: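 Cytotoxicity was read as loss of cellular ATP (CellTiter-Glo luminescence) after 40 hr compound exposure at 37 C of 2500 LYMP1-002 lymphoblastoid cells per well. Concentration-response data were fitted with the standard Hill equation to give AC50.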

[19] = biological target: Alpha-galactosidase A (Homo sapiens) (UniProt P06280); assay: Counterscreen for Glucocerebrosidase Inhibitors: qHTS Assay for Human alpha-Galactosidase at pH 4.5 (AID 992)
Sequence of Alpha-galactosidase A (Homo sapiens) (P06280 whole entry, looked up): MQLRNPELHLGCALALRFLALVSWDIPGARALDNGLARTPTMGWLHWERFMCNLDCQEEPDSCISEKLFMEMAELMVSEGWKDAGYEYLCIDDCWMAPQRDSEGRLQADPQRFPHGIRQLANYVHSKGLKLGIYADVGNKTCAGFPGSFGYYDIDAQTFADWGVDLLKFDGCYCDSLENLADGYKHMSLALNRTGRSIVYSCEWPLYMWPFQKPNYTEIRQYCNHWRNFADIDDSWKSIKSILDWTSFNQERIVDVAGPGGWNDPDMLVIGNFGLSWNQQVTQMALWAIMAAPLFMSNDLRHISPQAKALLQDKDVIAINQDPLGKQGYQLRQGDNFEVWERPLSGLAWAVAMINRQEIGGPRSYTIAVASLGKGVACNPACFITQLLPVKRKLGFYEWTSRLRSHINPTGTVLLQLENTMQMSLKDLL
In short: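 Steps: enzyme (2 nM final), then compound across 0.7 nM to 77 uM, then 80 uM fluorogenic galactopyranoside substrate; incubate 20 min at room temperature; quench at pH 10; measure fluorescence at 365/440 nm.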

[20] = biological target: alpha-glucosidase (Oryza sativa, rice) (UniProt Q653V4); assay: Counterscreen for Glucocerebrosidase Inhibitors: qHTS Assay for Rice alpha-Glucosidase at pH 5.0 (AID 997)
In short: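 Endpoint fluorogenic assay at pH 5.0: compounds (0.7 nM to 77 uM) titrated against 4 nM rice enzyme and 400 uM 4-MU-alpha-glucoside for 20 min at room temperature; NaOH/glycine stop, read ex 365/em 440 nm, Hill-fitted AC50.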

| Structure (SMILES) | Potency [1] | Potency [2] | Potency [3] | Potency [4] | Potency [5] | Potency [6] | Potency [7] | Potency [8] | Potency [9] | Potency [10] | Potency [11] | Potency [12] | Potency [13] | Potency [14] | Potency [15] | Potency [16] | Potency [17] | Potency [18] | outcome [19] | outcome [20] |
| --- | --- | --- | --- | --- | --- | --- | --- | --- | --- | --- | --- | --- | --- | --- | --- | --- | --- | --- | --- | --- |
| COc1cc(/C=C/C(=O)CC(=O)/C=C/c2ccc(O)c(OC)c2)ccc1O | 39.8 µM (active) | 39.8 µM (active) | 50.1 µM (active) | 50.1 µM (active) | 50.1 µM (active) | 39.8 µM (active) | 25.1 µM (active) | 25.1 µM (active) | 25.1 µM (active) | 25.1 µM (active) | 31.6 µM (active) | 39.8 µM (active) | 39.8 µM (active) | 25.1 µM (active) | 25.1 µM (active) | 31.6 µM (active) | 39.8 µM (active) | 39.8 µM (active) |  |  |
| CN1[C@@H]2CC[C@H]1CC(OC(c1ccccc1)c1ccccc1)C2 (stereo partly specified) |  |  |  |  |  |  |  |  |  |  |  |  |  |  |  |  |  |  | inactive | inactive |
| N=C(N)SCCc1ccc(CCSC(=N)N)cc1 |  |  |  |  |  |  |  |  |  |  |  |  |  |  |  |  |  |  | inactive | inactive |
| O=C1CN(/N=C/c2ccc([N+](=O)[O-])o2)C(=O)N1 |  |  |  |  | inactive |  |  |  |  |  | inactive |  |  |  | inactive |  | inactive |  |  |  |
| O=c1cc(-c2ccccc2)oc2ccccc12 | inactive | inactive | inactive | inactive | inactive | inactive | inactive | inactive | inactive | inactive | inactive | inactive | inactive | inactive | inactive | inactive | inactive | inactive |  |  |
| Nc1ccc([N+](=O)[O-])cc1O | inactive | inactive | inactive | inactive | inactive | inactive | inactive | inactive | inactive | inactive | inactive | inactive | inactive | inactive | inactive | inactive | inactive | inactive |  |  |
| CN(C)c1ccc(N=NS(=O)(=O)O)cc1 | inactive | inactive | inactive | inactive | inactive | inactive | inactive | inactive | inactive | inactive | inactive | inactive | inactive | inactive | inactive | inactive | inactive | inactive |  |  |
| N=C1N=C(N)c2cc3ccccc3cc21 | 39.8 µM (active) |  | 39.8 µM (active) | 39.8 µM (active) |  |  | 50.1 µM (active) | 39.8 µM (active) | 39.8 µM (active) | 39.8 µM (active) | 39.8 µM (active) | 39.8 µM (active) | 39.8 µM (active) | 39.8 µM (active) | 39.8 µM (active) | 39.8 µM (active) | 39.8 µM (active) | 39.8 µM (active) |  |  |
| CN(C)CCC(c1ccc(Cl)cc1)c1ccccn1 (stereo unspecified) | inactive | inactive | inactive | inactive | inactive | inactive | inactive | inactive | inactive |  |  | inactive | inactive | inactive | inactive | inactive | inactive | inactive |  |  |
| Nc1nc2ccc([N+](=O)[O-])cc2s1 | inactive | inactive | inactive | inactive | inactive | inactive | inactive | inactive | inactive |  | inactive | inactive | inactive | inactive | inactive | inactive | inactive | inactive |  |  |
| COc1ccc(/C=C/C(=O)Nc2ccccc2C(=O)O)cc1OC |  |  |  |  |  |  |  |  |  |  |  |  |  |  |  |  |  |  | inactive | inactive |
| Oc1ccccc1O | inactive | inactive |  | inactive | inactive |  |  | inactive | inactive |  |  | inactive |  |  |  |  | inactive |  | inactive | inactive |
| Nc1ccc(O)c(C(=O)O)c1 | inactive | inactive | inactive | inactive | inactive | inactive | inactive | inactive | inactive | inactive | inactive | inactive | inactive | inactive | inactive | inactive | inactive | inactive |  |  |
| S=c1[nH]c2ccccc2s1 | inactive | inactive | inactive | inactive | inactive | inactive | inactive | inactive | inactive | inactive | inactive | inactive | inactive | inactive | inactive | inactive | inactive | inactive |  |  |
| CCCCCCCCCCCCCCCCCC(=O)O | inactive | inactive | inactive | inactive | inactive | inactive | inactive | inactive | inactive | inactive | inactive | inactive | inactive | inactive | inactive | inactive | inactive | inactive |  |  |
| O=C(O)c1cc(O)c(O)c(O)c1 | inactive | inactive | inactive | inactive |  | inactive | inactive | inactive | inactive | inactive | inactive | inactive | inactive | inactive | inactive | inactive | inactive | inactive |  |  |
